Compound activity (PubChem)
JMJD2A Tudor inh – qHTS Assay for Inhibitors of JMJD2A-Tudor Domain; Lysine-specific demethylase 4A (Homo sapiens), O75164; AlphaScreen JMJD2A-Tudor / H3K4me3 peptide binding; Potency, µM (top dose mostly 114 µM), inactives show at the highest dose activity change, negative = inhibition, actives largely listed as inhibitors; actives 4.4% (n = 390,000); AID 504339, 2011; also: potency is read from the fitted curve at half-maximal effect; % is scaled to controls: 0 for no effect and ±100 for the full control effect; nearly all actives have a fitted effect of over 50% in size
HP1b binding inh – HTS for Inhibitors of HP1-beta Chromodomain Interactions with Methylated Histone Tails | Chromobox protein homolog 1 (Homo sapiens), P83916 | AlphaScreen HP1-beta / biotin-H3K9me3 peptide binding | Potency, µM (doses to about 114 µM), without a hit: at the highest dose activity change, negative = inhibition, most hits filed as inhibitors | actives 0.56% (n = 390,000); also: potency is read from the fitted curve at half-maximal effect; nearly all actives have a fitted effect of over 70% in size
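AlphaScreen: HP1-beta (50 nM) preformed 30 min with biotin-H3(1-18)K9me3 peptide (50 nM) in PBS pH 7.4, 0.01% Tween-20. Compound added for 30 min at RT, then streptavidin donor/nickel chelate acceptor beads (10 ug/mL) for 30 min.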
PI5P4K alpha inh – qHTS for Inhibitors of phosphatidylinositol 5-phosphate 4-kinase (PI5P4K); Phosphatidylinositol 5-phosphate 4-kinase type-2 alpha (Homo sapiens), P48426; PI5P4Kalpha enzyme, ADP-Glo luminescence, 60 min; active compounds read low; max response, %; actives 1.2% (n = 330,000); AID 652105, 2013; active = max response of -50% or lower; inconclusive = between -30% and -50%; inactive = -30% or higher; also: value at the top dose of about 77 µM; % is scaled to controls: 0 for no effect and ±100 for the full control effect
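Human PI5P4Kalpha with substrate in 0.038 M HEPES pH 7.4, 0.28 mM EGTA, 0.1% CHAPS, 5% DMSO; reaction started with 5 microM ATP (final), 60 min at room temperature. ADP formed read by ADP-Glo luminescence.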
PLK1 PBD block – qHTS for Inhibitors of PLK1-PDB (polo-like kinase 1 - polo-box domain): Primary Screen; Serine/threonine-protein kinase PLK1 (Homo sapiens), P53350; Potency, µM, for the others: max response, negative = inhibition, hits mostly inhibitors; actives 2.8% (n = 360,000); Plk1 PBD binding of FITC phosphopeptide, fluorescence polarization; also: potency is read from the fitted curve at half-maximal effect; series mostly up to about 57 µM; % is scaled to controls: 0 for no effect and ±100 for the full control effect; nearly all actives have a fitted effect of over 65% in size
BAZ2B block – qHTS Assay for Inhibitors of BAZ2B; Bromodomain adjacent to zinc finger domain protein 2B (Homo sapiens), Q9UIF8; AlphaScreen BAZ2B-H3K14Ac peptide displacement; Potency, µM (highest dose often 114 µM), for the others: top-dose activity change, negative = inhibition, hits mostly inhibitors; actives 4.4% (n = 360,000); also: potency is read from the fitted curve at half-maximal effect; % is scaled to controls: 0 for no effect and ±100 for the full control effect; nearly all actives have a fitted effect of over 60% in size
Target sequence (Q9UIF8 whole entry, looked up, the tested form may be a part): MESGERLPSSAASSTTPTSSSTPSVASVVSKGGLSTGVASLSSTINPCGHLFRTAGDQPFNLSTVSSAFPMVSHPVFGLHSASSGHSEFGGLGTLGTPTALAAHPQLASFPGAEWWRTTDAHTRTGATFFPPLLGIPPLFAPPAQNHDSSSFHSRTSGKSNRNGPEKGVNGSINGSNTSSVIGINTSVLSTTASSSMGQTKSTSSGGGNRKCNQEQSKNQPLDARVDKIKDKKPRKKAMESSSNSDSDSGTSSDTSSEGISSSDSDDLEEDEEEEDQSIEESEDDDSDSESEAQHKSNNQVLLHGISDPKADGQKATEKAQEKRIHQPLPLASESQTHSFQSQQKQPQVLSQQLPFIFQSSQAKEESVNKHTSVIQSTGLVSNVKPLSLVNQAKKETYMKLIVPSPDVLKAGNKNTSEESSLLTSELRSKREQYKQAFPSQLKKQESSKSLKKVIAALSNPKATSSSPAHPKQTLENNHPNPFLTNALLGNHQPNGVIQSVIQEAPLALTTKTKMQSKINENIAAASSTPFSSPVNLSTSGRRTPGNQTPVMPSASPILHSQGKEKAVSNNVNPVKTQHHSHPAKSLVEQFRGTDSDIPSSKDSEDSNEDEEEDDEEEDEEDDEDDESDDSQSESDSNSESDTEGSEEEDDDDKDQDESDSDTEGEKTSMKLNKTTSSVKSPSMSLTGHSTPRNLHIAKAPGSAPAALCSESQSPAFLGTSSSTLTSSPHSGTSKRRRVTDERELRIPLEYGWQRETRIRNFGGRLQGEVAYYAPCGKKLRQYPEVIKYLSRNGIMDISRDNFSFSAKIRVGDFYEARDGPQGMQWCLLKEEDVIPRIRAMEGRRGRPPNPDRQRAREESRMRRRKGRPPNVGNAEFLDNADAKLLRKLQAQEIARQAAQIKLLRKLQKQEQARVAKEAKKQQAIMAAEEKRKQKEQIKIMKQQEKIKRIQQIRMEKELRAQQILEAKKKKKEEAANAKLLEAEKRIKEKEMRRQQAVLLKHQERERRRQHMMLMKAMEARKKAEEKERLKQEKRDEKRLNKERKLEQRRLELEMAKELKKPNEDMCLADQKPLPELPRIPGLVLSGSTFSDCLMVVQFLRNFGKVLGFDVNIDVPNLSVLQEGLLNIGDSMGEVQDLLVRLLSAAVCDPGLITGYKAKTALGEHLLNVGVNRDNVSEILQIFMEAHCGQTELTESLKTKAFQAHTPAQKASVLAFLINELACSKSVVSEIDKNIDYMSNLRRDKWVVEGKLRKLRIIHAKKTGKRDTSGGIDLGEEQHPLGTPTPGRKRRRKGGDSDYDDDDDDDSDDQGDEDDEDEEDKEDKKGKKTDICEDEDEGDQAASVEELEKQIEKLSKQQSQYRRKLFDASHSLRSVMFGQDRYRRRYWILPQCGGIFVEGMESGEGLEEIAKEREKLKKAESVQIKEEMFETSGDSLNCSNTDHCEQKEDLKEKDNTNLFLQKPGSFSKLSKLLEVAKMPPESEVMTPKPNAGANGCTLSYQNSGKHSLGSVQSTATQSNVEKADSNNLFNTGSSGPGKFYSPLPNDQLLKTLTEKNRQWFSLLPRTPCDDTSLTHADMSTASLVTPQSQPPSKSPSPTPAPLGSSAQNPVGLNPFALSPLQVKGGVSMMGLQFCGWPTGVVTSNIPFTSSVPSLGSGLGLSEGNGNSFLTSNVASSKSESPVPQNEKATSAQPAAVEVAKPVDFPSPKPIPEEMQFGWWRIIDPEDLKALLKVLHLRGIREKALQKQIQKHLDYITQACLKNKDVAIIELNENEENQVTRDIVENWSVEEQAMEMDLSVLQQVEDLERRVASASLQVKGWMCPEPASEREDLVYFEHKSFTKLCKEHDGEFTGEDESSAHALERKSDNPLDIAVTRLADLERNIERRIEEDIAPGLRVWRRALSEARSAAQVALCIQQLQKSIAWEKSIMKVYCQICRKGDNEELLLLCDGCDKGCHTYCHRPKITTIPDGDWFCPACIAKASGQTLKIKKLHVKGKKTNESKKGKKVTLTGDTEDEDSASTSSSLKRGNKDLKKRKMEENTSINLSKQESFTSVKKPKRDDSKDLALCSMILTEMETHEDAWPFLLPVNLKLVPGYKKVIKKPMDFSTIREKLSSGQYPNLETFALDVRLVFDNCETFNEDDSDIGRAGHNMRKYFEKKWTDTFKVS
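Complex of BAZ2B and biotin-H3K14Ac (50 nM apiece) forms over 30 min at RT, then faces library compounds up to 110 uM for another 30 min; AlphaScreen beads added, 20 min dark incubation, luminescence read.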
G9a block – qHTS Assay for Inhibitors of Histone Lysine Methyltransferase G9a; Histone-lysine N-methyltransferase EHMT2 (Homo sapiens), Q96KQ7; G9a H3K9 monomethylation, AlphaScreen, 2 h; Potency, µM (doses to about 102 µM), for the others: at the highest dose activity, negative = inhibition, most hits filed as inhibitors; actives 8.8% (n = 350,000); AID 504332, 2011; also: potency is read from the fitted curve at half-maximal effect; % is scaled to controls: 0 for no effect and ±100 for the full control effect; nearly all actives have a fitted effect of over 75% in size
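Signal arises when biotinylated H3K9 peptide, once monomethylated, bridges streptavidin donor and antibody-captured acceptor beads. Enzyme at 20 nM was preincubated 15 min with test compounds; peptide 500 nM and SAM 20 uM then reacted for 2 h.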
Numbers without * were called inactive; ? = inconclusive; . = not tested or not shown; ! = a repeat was not active; [ ] = another dose, or the depositor's remark. This is a sample that favours compounds with a hit; in the whole collection about 12% have one here. Unless noted, calls follow the shape of the dose curve; as a rule, active = well fitted curve in the direction sought with a large enough effect; inconclusive = small, poorly fitted or top-dose-only effect, or another doubt; inactive = no such curve, though single readings can be large; an effect the other way counts as inactive or inconclusive.

SMILES | JMJD2A Tudor inh | HP1b binding inh | PI5P4K alpha inh | PLK1 PBD block | BAZ2B block | G9a block
O=C(O)C1CCC(=O)N1C(=O)OCc1ccccc1 (centres undefined) | -0.7% | 38.5% | 2.6 | -7.6% | 18.0% | 70.8µM*
C=CCc1ccccc1OCC(O)CN1CCN(Cc2ccc3c(c2)OCO3)CC1 (centres undefined) | -33.3% | 9.9% | -14.5 | -6.3% | 56.2µM* | 44.7µM*!
COc1ccc(N2CCN(c3cc(C)nc4ccc(OC)cc34)CC2)cc1 | 44.7µM* | ? | 9.6 | -6.6% | 31.6µM* | 50.1µM*
COc1cc(NS(=O)(=O)c2ccc3c(c2)CCN3S(C)(=O)=O)cc(OC)c1 | -14.5% | 27.3%[57 µM] | . | . | 1.0% | 4.8%[59 µM]
Cc1ccc(NC(=O)C2C3C=CC4(O3)C2C(=O)N(CCCN2CCCC(C)C2)C4C(=O)NC2CCCCC2)cc1 (centres undefined) | -13.7% | 0.9% | 2.6 | -10.7% | 1.4% | ?
Cc1ccc(NC(=O)CSc2cn[nH]n2)cc1 | -11.0% | 36.6% | 5.7 | -3.5% | 3.2% | 50.1µM*
NC(=O)c1ccsc1NC(=O)c1ccc(S(=O)(=O)N2CCCc3ccccc32)cc1 | -33.8% | 12.6% | -6.6 | -3.6% | ? | 50.1µM*
CCOC(=O)C1CCCN(C(=O)CSCc2ccccc2)C1 (centres undefined) | 7.3% | 28.4% | -3.0 | -22.0% | -0.6% | 4.1%[12.7 µM]
CCN(CC)c1ccc(NC(=O)CSc2nc3nc(C)cc(C)c3c(=O)[nH]2)cc1 | 44.7µM* | ? | -3.7 | -4.4% | 44.7µM* | 39.8µM*
CCn1c(SCC(=O)NNC(=S)Nc2ccc(C)cc2)nnc1-c1ccc(Cl)cc1 | -22.0% | 19.5% | 10.3 | -2.4% | -1.0% | 10µM*
c1ccc(N2CCN(Cc3cn4ccccc4n3)CC2)cc1 | -16.5% | 59.2% | 0.2 | -6.6% | -23.6% | .
Cn1c(NCCO)nc2c1c(=O)n(Cc1ccccc1Cl)c(=O)n2C | -20.6% | 24.9% | . | . | -12.4% | 3.1%[59 µM]
O=C(CS(=O)(=O)c1cn(CC(=O)N2CCOCC2)c2ccccc12)Nc1ccccc1 | 8.8% | 43.9% | 1.5 | 7.9% | . | ?
CCOc1ccc(Nc2nc(-c3cccc(Cl)c3)c3c(n2)-c2ccccc2OC3)cc1 | ? | -7.5% | . | . | -38.5% | 12.6µM*
Cc1cccc(N2CCN(C(=O)C3CCN(S(=O)(=O)c4ccc5c(c4)oc(=O)n5C)CC3)CC2)c1C | -17.2% | 20.0% | . | . | -10.7% | -20.1%[59 µM]
Cc1ccc(-c2csc(NC(=O)c3cccc(C)c3)c2C(=O)O)cc1 | 0.4% | 17.2% | ? | ? | . | .
Clc1ccc2nc(CN3CCCCCC3)cn2c1 | 89.1µM* | 34.0% | 0.2 | -3.8% | ? | 3.1%[0.0925 µM]
Cc1oc(-c2cccc(Br)c2)[n+]([O-])c1C | -27.2% | 16.0% | -3.1 | ? | -9.4% | 2.1%
CC(OC(=O)c1ccc(Cl)nc1)C(=O)Nc1ccc2c(c1)OCO2 (centres undefined) | -24.7% | 22.0% | -14.7 | -7.4% | -30.5% | -10.6%[12.7 µM]
O=C(Nc1ccc2oc(-c3cccnc3)nc2c1)c1ccc(Br)o1 | -12.8% | 11.5% | 3.1 | -15.6% | -8.4% | 20µM*
Cc1nc(N[C@@H](Cc2c[nH]c3ccccc23)C(=O)O)c2oc3ccccc3c2n1 | -22.7% | 27.3% | . | -14.6% | 56.2µM* | 5.62µM*
CCOC(=O)c1c(S(=O)(=O)N2CCCC(C(=O)NCc3cccc(OC)c3)C2)c(C)n(C)c1C (centres undefined) | ? | 21.3% | . | . | -1.2% | 8.2%[59 µM]
CCCCC(CC)CCC(CC(C)C)OS(=O)(=O)O (centres undefined) | . | . | . | . | . | -3.0%[12.7 µM]
COc1ccc(Cc2cc(NCc3ccccc3)c3ncn(C(C)C)c3c2)cc1 | 39.8µM* | -36.3% | -1.6 | 6.9% | . | .
Cc1nn(S(=O)(=O)c2ccc(C(C)(C)C)cc2)c(C)c1S(=O)(=O)N1CCCCCC1 | -28.4% | 20.2%[57 µM] | . | . | -25.5% | -3.4%[59 µM]
CC(C)NC(=O)Nc1cccs1 | -14.4% | 28.1% | 3.3 | -3.2% | -2.5% | 14.1µM*
